Hits are enriched below; roughly 19% of the tested compounds scored in any of these assays.
ASM inhibitor: blocks human secretory acid sphingomyelinase | 0.006% of 340,000 active | AID 504937 | Potency, µM (highest dose often 57.5 µM), for the others: at the highest dose activity change, negative = inhibition, hits mostly inhibitors | placental ASM, HMU-PC fluorogenic substrate, 60 min | P17405; also: potency is read from the fitted curve at half-maximal effect
Target sequence (P17405 47-631 limits assumed): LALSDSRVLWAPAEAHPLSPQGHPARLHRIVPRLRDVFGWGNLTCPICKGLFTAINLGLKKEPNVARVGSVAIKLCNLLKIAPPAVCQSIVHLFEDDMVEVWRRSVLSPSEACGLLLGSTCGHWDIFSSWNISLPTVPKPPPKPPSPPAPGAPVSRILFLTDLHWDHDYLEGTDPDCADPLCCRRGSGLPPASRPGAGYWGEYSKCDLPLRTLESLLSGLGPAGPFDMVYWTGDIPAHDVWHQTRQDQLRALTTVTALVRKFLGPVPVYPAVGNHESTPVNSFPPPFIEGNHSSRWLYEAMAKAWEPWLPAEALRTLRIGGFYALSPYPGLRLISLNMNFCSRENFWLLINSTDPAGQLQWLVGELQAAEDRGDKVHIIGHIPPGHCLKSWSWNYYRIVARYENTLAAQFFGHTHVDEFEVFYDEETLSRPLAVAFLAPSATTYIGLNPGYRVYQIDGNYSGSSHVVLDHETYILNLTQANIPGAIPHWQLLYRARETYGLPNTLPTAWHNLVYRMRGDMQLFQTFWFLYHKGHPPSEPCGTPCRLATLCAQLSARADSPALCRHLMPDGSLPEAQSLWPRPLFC
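Human placenta-derived ASM enzyme was preincubated with compound for 10 minutes at room temperature, then given fluorogenic substrate HMU-PC0 (9 uM final) for 60 minutes at 37 °C; a pH 10 stop preceded fluorescence reading at Ex 386/Em 447 nm.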
HepG2 viability: kills HepG2 cells in TGF-b inhibitor counter-screen; 0.76% of 410,000 active; Potency, µM (series often up to 46.1 µM), inactives show at the top dose activity change, negative = cytotoxicity, actives largely listed as cytotoxic; AID 588856; HepG2 CAGA-GFP viability, ATP luminescence, 18 h; also: potency is read from the fitted curve at half-maximal effect
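HepG2 CAGA-GFP cells (1000/well, DMEM with 1% FBS) received compound, then TGF-beta at 500 pg/mL final, and were incubated 18 hours at 37 degrees C. Viability was read by CellTiter-Glo luminescence. Media-only wells were set as complete cell-killing and DMSO as no toxicity.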
TGFb inhibitor: TGF-b pathway inhibition. 1.2% of 410,000 active. AID 588855. Potency, µM (highest dose often 46.1 µM), without a hit: at the top dose activity, negative = inhibition, hits mostly inhibitors. HepG2 CAGA-GFP TGF-b/SMAD3 reporter, GFP fluorescence, 18 h; TGF-beta stimulated, 500 pg/mL final; also: potency is read from the fitted curve at half-maximal effect; % is scaled to controls: 0 for no effect and ±100 for the full control effect; nearly all actives have a fitted effect of over 65% in size
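Cell-based qHTS in HEPG2 carrying a CAGA-GFP Smad reporter; compounds added before 500 pg/mL final TGF-beta, 18 h incubation at 37 degrees C, GFP fluorescence quantified per cell by imaging cytometry.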
TDP1 cell CPT: DT40-hTDP1 cell growth loss with CPT | chicken DT40 Tdp1-/-;hTDP1 cells + 20 nM CPT, ATP luminescence, 48 h | Potency, µM (doses to about 46.2 µM), for inactives: at the highest dose activity change, negative = growth inhibition, hits mostly inhibitors | 12% of 420,000 active | AID 686979; also: potency is read from the fitted curve at half-maximal effect; % is scaled to controls: 0 for no effect and ±100 for the full control effect; nearly all actives have a fitted effect of over 55% in size
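Chicken DT40 Tdp1-/- cells stably complemented with human TDP1 were seeded at 400 cells/well in medium containing 20 nM camptothecin, exposed to pin-transferred compounds, and grown at 37 °C for at least 48 hr. Viability was read as ATP luminescence.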
IL-1B inflam inh: inflammasome signaling inhibition, IL-1 beta readout; 4.7% of 360,000 active; THP-1 LPS/ATP IL-1B secretion, AlphaLISA, 16 h; hits give low values; AID 743279; activity change, % at 57.5 µM; in the data active = activity change below about -50%; inconclusive = mostly about -30% to -49%; also: % is scaled to controls: 0 for no effect and ±100 for the full control effect
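THP-1 cells pretreated 1 hr with compounds (up to 57.5 uM final), then stimulated with LPS (250 ng/mL final) plus ATP (1.25 mM final); secreted IL-1B measured by AlphaLISA after 16 hr, decreased signal indicating inhibition.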
DT40 TDP1 no CPT: qHTS for Inhibitors of human tyrosyl-DNA phosphodiesterase 1 (TDP1): qHTS in cells in absence of CPT; DT40 Tdp1-/- hTDP1 cells, no CPT, ATP luminescence, 48 h; Potency, µM (top dose mostly 46.2 µM), inactives show top-dose activity change, negative = growth inhibition, actives largely listed as inhibitors; 15% of 420,000 active; AID 686978, 2013; also: potency is read from the fitted curve at half-maximal effect; % is scaled to controls: 0 for no effect and ±100 for the full control effect; nearly all actives have a fitted effect of over 55% in size
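Growth of hTDP1-complemented DT40 Tdp1-knockout cells is measured by ATP luminescence after at least 48 hr compound exposure at 37 °C, with DMSO substituting for the 20 nM CPT used in the parallel screen.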
Active calls of the source: *; i = inactive; ? = inconclusive; . = no result shown; ! = a repeat was not active; [ ] = remark or other dose. Unless noted, calls follow the shape of the dose curve; as a rule, active = well fitted curve in the direction sought with a large enough effect; inconclusive = small, poorly fitted or top-dose-only effect, or another doubt; inactive = no such curve, though single readings can be large; an effect the other way counts as inactive or inconclusive.

SMILES | ASM inhibitor | HepG2 viability | TGFb inhibitor | TDP1 cell CPT | IL-1B inflam inh | DT40 TDP1 no CPT
CCC(C)N(C(=O)c1csnn1)C(C(=O)NCc1ccc(F)cc1)c1ccccc1 (stereo unspecified) | 0.0% | 9.6% | 18.9% | 2.9% | 5.9 | ?
Cn1c(=O)c2c(-c3ccccc3)n(-c3cc(C(=O)O)ccc3O)cc2n(C)c1=O | . | 1.9% | 8.4% | -14.8% | 7.5 | 4.8%
CCOc1ccc(-c2cc(C(=O)N/N=C/c3cccnc3)c3ccccc3n2)cc1 | . | -18.5% | 0.9% | 2.31µM* | 23.3 | 1.84µM*
CCC(=O)Nc1ccccc1Nc1cc(C#N)c(C#N)cc1[N+](=O)[O-] | -4.9% | -46.0% | -16.1% | ? | 52.0 | ?
O=S(=O)(c1ccc2ccccc2c1)N1CCN(c2ccc(O)cc2)CC1 | -11.6% | -7.2% | -19.7% | 6.51µM* | 28.7 | 8.2µM*
COc1ccc(NC(=O)c2c(C)oc3ccc(O)c(CN4CCN(C)CC4)c23)cc1Cl | . | -48.2% | ? | 16.4µM* | . | 18.4µM*
C=CCN(c1ccccc1)S(=O)(=O)c1cccc(C(=O)NCC(c2ccccc2OC)N2CCCC2)c1 (stereo unspecified) | -0.1% | -20.3% | -5.4% | 18.4µM* | ? | 18.4µM*
Cc1ccc(-n2nc(C(=O)Nc3ccc(F)cc3Cl)c(=O)n(C)c2=O)cc1 | . | 13.9% | -4.1% | -1.2% | . | -12.4%
CC(=O)Nc1cc(-c2ccccc2)cn2c(-c3cccc(C(C)=O)c3)cnc12 | . | -3.0% | 9.8% | 14.6µM* | -2.7 | 10.3µM*
CC1(C(=O)NCC(F)(F)F)CCN1C(=O)Cc1ccc(-c2ccccc2)cc1 (stereo unspecified) | . | -18.4% | 0.5% | 14.6µM* | 6.0 | ?
CC(C)(C)n1cnc2cc(NCc3ccccc3O)ccc21 | 0.4% | -18.8% | -22.3% | ? | ? | ?
CC(OC(=O)c1ccc(NC(=O)CC#N)cc1)C(=O)NC(=O)NC1CCCCC1 (stereo unspecified) | -6.2% | -1.3% | -1.6% | -28.9% | i | -20.3%
CCOC(=O)N1CCC(NC(=O)CS(=O)Cc2nc(-c3ccc(Cl)cc3)oc2C)CC1 (stereo unspecified) | -0.2% | -29.3% | ? | ? | 5.1 | 14.6µM*
CC(=O)N1CCCC1(C(=O)O)c1ccccc1 (stereo unspecified) | 6.1% | 11.7% | -15.0% | -5.0% | 5.1 | -11.6%
O=C(O)c1ccc(N2CC3CC(C2)c2cccc(=O)n2C3)c(NC(=S)Nc2ccc(Cl)cc2Cl)c1 (stereo unspecified) | 3.2% | -0.8% | 0.9% | -16.0% | 22.5 | ?
CSCCC(C(=O)Nc1c(C)cccc1C)n1c(-c2cnc(C)cn2)nc2ccccc21 (stereo unspecified) | . | . | . | ? | -11.9 | 16.4µM*
O=C1CCC[C@@H]2C[C@@]3(C[C@@H]4CCN1[C@H]24)Nc1cc([N+](=O)[O-])ccc1NC3=NC1CCCCC1 | -19.1% | -36.0% | ? | 25.9µM* | -10.9 | 11.2µM*
CN1C[C@@H]2[C@@H]3C(=O)N(C)C(=O)[C@@H]3[C@](C)(C1=O)N2C(=O)c1ccc(Br)cc1 | 4.4% | 1.2% | -25.7% | -13.6% | 18.7 | 3.6%
CCc1ccc(C2c3c(-c4cc(C)ccc4O)n[nH]c3C(=O)N2CCO)cc1 (stereo unspecified) | . | -19.8% | -11.8% | ? | . | ?
Cc1cccc(-n2c3nc(=O)[nH]c(=O)c-3cc3c(Cl)cccc32)c1C | . | -2.3% | ? | 0.82µM* | . | 0.581µM*
COc1ccc(CNC(=O)c2ccc3c(c2)CCN3S(=O)(=O)c2ccc(C)cc2)cc1 | . | -21.8% | -25.7% | 10.3µM* | . | 13µM*
COc1ccccc1OCC(=O)c1[nH]c(C)c(C(C)=O)c1C | -2.2% | -28.1% | -0.1% | 14.6µM* | -10.3 | 11.6µM*
O=C(Nc1ccc(N2CCOCC2)cc1)C1CCCN(S(=O)(=O)c2ccccc2)C1 (stereo unspecified) | -2.0% | -13.5% | -3.8% | ? | 16.6 | ?
Cc1ncc(C)c2c([N+](=O)[O-])cccc12 | . | -2.8% | -4.4% | -7.7% | ? | 23.1µM*
O=C(CSc1cccc2cccnc12)Nc1ccccc1F | 4.8% | -48.9% | ? | ? | -1.2 | ?
SMILES | ASM inhibitor | HepG2 viability | TGFb inhibitor | TDP1 cell CPT | IL-1B inflam inh | DT40 TDP1 no CPT
CNCCOc1ccc(Cl)c(Cl)c1 | 6.2% | -12.3% | -7.5% | ? | -24.0 | 16.4µM*
O=C(Cn1cnc2c(nnn2Cc2ccc(F)cc2)c1=O)Nc1ccccc1 | 0.9% | 5.6% | 21.3% | 8.0% | 1.5 | -16.4%
CCC(c1nnnn1-c1ccc2c(c1)OCCO2)N1CCN(c2ccccn2)CC1 (stereo unspecified) | . | . | . | -1.1% | -1.4 | -22.3%
COc1ccc(CCNC(=O)c2ccc(-c3cccc([N+](=O)[O-])c3)o2)cc1OC | -14.2% | -20.7% | 13.4% | ? | -28.9 | 20.6µM*
CC(=O)c1ccc(NC(=O)CSc2nccn2Cc2ccc3c(c2)OCO3)cc1 | . | -15.3% | ? | ? | . | ?
O=C(N/N=C/c1ccccc1[N+](=O)[O-])c1ccncc1 | -0.5% | -13.0% | 0.0% | -15.7% | 11.3 | 8.8%
COc1ccc(C2=NS(=O)(=O)N(C)C(C(=O)Nc3ccc4c(c3)OCO4)=C2)cc1 | -23.6% | -29.8% | ? | 16.4µM* | -17.0 | 8.2µM*
Cc1cc2c(cc1C)N[C@]1(C[C@H]3CCCC(=O)N4CC[C@@H](C1)[C@@H]34)C(=NC(C)(C)CC(C)(C)C)N2 | -0.7% | 10µM*! | ? | 18.4µM* | 41.5 | 11.2µM*
COc1ccc(OC)c(S(=O)(=O)N2CCN(C(=O)NC3CCCCC3)CC2)c1 | 5.6% | 0.0% | -1.9% | -10.4% | 13.5 | 3.4%
COc1ccc2c(c1)c1ncn(Cc3ccco3)c(=O)c1n2C | 53.0% | 4.2% | -2.2% | -5.4% | -12.8 | 13µM*
COc1ccc2cc(C(c3nnnn3CCc3ccccc3)N3CCC(O)CC3)c(=O)[nH]c2c1 (stereo unspecified) | 6.2% | -0.5% | 10.1% | -21.0% | 6.8 | 3.1%
O=C(COc1ccc(Br)cc1)Nc1ccc(C(=O)OC2CCCCC2)cc1 | . | -6.4% | 28.2% | ? | . | ?
O=C(Cc1ccc(Cl)cc1)NCCc1cnc[nH]1 | 0.2% | -1.8% | 3.9% | 0.3% | 9.2 | -2.9%
COc1ccccc1N1CCN(Cc2nc(-c3ccc(F)cc3)oc2C)CC1 | 3.5% | -21.4% | ? | ? | -1.6 | 18.4µM*
O=C(NCC(c1ccc2c(c1)OCO2)N1CCOCC1)c1ccccc1F (stereo unspecified) | . | -27.7% | 1.3% | ? | . | -29.2%
COc1ccc(-c2noc(CSc3nnc(-c4ccncc4)n3-c3ccc(C)c(C)c3)n2)cc1 | . | -35.3% | -17.0% | 14.6µM* | . | 13µM*
COc1ccc(-c2nc3cc(F)ccc3cc2CN(C(=O)c2ccc3c(c2)OCO3)C2CC2)cc1 | . | . | . | 16.9% | . | -11.5%
CCN(CC)S(=O)(=O)c1ccc(S(=O)(=O)Nc2ccc3c(c2)oc2ccccc23)cc1 | -24.7% | -75.7% | ? | ? | 0.0 | ?

Screening results: PubChem, National Center for Advancing Translational Sciences (NCATS)
